Test results: PubChem BioAssay AID1220 (Sanford-Burnham Center for Chemical Genomics, 2008)
Out of some 190,000 compounds screened, about 1,300 (0.68%) were called active. No stated cut-off is given here; in the data, active means inhibition above about 50%; inactive means the rest. The full list was thinned out, with actives kept by preference.

Biological target: Mannose-6-phosphate isomerase (Homo sapiens) (UniProt P34949)
Experiment: MPI inhibition at elevated mannose 6-phosphate – biochemical, fluorescence intensity, high mannose 6-phosphate, primary screen (AID 1220)
Conditions: recombinant PMI enzyme, coupled fluorescence intensity; at 20 µM; stronger effect = higher value

Sequence of Mannose-6-phosphate isomerase (Homo sapiens) (P34949 whole entry, looked up): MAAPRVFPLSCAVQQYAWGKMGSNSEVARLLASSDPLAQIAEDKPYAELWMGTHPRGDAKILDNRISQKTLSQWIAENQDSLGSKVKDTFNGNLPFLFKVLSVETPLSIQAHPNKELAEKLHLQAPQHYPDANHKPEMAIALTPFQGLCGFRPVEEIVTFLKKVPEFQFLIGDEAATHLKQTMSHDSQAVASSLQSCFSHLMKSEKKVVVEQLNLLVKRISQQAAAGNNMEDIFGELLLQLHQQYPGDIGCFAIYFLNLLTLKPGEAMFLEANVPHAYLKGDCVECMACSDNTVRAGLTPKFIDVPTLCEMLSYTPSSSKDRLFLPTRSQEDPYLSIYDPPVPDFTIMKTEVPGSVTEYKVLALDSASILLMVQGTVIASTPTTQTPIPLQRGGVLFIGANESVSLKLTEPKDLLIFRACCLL

inhibition, inactive:
Cc1cccc(NCC(=O)N/N=C\c2cccc(Oc3ccccc3)c2)c1 12.6%
COc1ccc(N=Cc2cc(Cl)ccc2O)cc1Cl 40.6%
O=[N+]([O-])c1c(NCCCO)cc(N2CCN(Cc3ccc4c(c3)OCO4)CC2)c2nonc12 45.2%
COc1ccc(OC)c(N=C2C(=O)Nc3ccccc32)c1 5.1%
Cc1cc(NC(=O)c2cc(-c3ccco3)on2)n(-c2ccccc2)n1 26.3%
CC(C)(C)C1CCc2c(sc(NC(=O)CSc3nnc(-c4ccccc4)o3)c2C#N)C1 (stereo unspecified) 15.1%
CCN(CC)c1ccc2ccc(=O)oc2c1 3.8%
Cc1ccc(S(=O)(=O)Nc2ccc(O)c3ncccc23)cc1 27.9%
NNC(=O)COc1cccc2cccnc12 -9.1%
CCN1C(=O)c2cccc3c(NC(=O)C(C)(C)C)ccc1c23 11.8%
CC(=O)N(C)C1=C(N2CCOCC2)C(=O)c2ccccc2C1=O 33.1%
CCCC(=O)Nc1cc(Cl)ccc1C -0.2%
CC1(C)Cc2c(sc3nc(-c4cc5ccccc5o4)n(N)c(=O)c23)CO1 7%
CN=C1SC(CC(=O)Nc2cc(Cl)ccc2Cl)C(=O)N1C (stereo unspecified) -9.7%
COc1ccc(CN=Cc2c(C(F)(F)F)[nH][nH]c2=O)cc1 -0.7%
COc1cccc(NC(=O)c2ccncc2)c1 6%
Cc1ccc(-n2c(=O)c3ccccc3n(CC(=O)NCc3ccco3)c2=O)cc1 -5.8%
Cc1ccc(OCC(O)CN2C(=O)NC(C)(C)C2=O)cc1 (stereo unspecified) 5.5%
N#CC1=C(N)Oc2cc(O)c(C=Nc3ccccc3)cc2C1c1ccccc1 (stereo unspecified) -4%
CN(C)CCCNc1oc(-c2ccccc2)nc1C#N -7.3%
Cc1ccc(CNC(=O)c2cc3c(-c4ccc(Cl)cc4)nn(C)c3s2)o1 12.8%
CC(Sc1nnc(NC2CCCCC2)s1)C(=O)Nc1ccc2c(c1)C(=O)c1ccccc1C2=O (stereo unspecified) -14.7%

inhibition, active:
O=[N+]([O-])c1ccc(N2CCN(CCO)CC2)c2ncccc12 65%
COc1ccc(CCn2c(N)c(C(=O)NCc3ccco3)c3nc4ccccc4nc32)cc1OC 51.6%
CCc1ccc2c(c1)c1nc(C)sc1n2CC 55.2%
CCN(Cc1cc(=O)n2ccsc2n1)c1cccc2ccccc12 67.3%
